# Experimental data published in the supplement of paper PMC8699584.
# ± gives the standard deviation of the averaged measurements.
# How the values were obtained:
# Molm13 = assay: cell viability relative to DMSO control (bortezomib = 0%); higher = less growth inhibition; conditions: 10 nM; 72 h
# Outline: (§1)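 FLT3-ITD+ acute myeloid leukemia cells were dispensed onto a library of 679 approved and investigational compounds in 384-well plates, at 1000 cells per well in 50 µL and a single 10 nM dose, for 72 h. The screen was run in duplicate. Cell viability was read by CellTiter-Glo luminescence on an EnVision reader. Values were converted to percentages by per-plate linear regression between DMSO-treated cells (100%) and positive-control-treated cells (0%).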
# Mv4-11 = assay: as above; conditions: 10 nM; 72 h
# Outline: as §1
Structure (SMILES),cell viability (Molm13) [%],cell viability (Mv4-11) [%]
CO[C@H]1C[C@@H]2CC[C@@H](C)[C@@](O)(O2)C(=O)C(=O)N2CCCC[C@H]2C(=O)O[C@H]([C@H](C)C[C@@H]2CC[C@@H](O)[C@H](OC)C2)CC(=O)[C@H](C)/C=C(\C)[C@@H](O)[C@@H](OC)C(=O)[C@H](C)C[C@H](C)/C=C/C=C/C=C/1C [Rapamycin (Sirolimus)],34.4 ± 8.5,43.3 ± 15
CN1CCN(S(=O)(=O)c2ccc(-c3cnc(N)c(C(=O)Nc4cccnc4)n3)cc2)CC1,95.5 ± 17,100 ± 0.48
CN1CCC(CNc2ccc3ncc(-c4cccc(OC(F)(F)F)c4)n3n2)CC1 [SGI-1776 free base],92.3 ± 5.5,97.7 ± 14
C=CC(=O)Nc1cc(Nc2nccc(-c3cn(C)c4ccccc34)n2)c(OC)cc1N(C)CCN(C)C,107 ± 17,114 ± 3.5
CC(=O)Nc1nc(C)c(-c2ccc(Cl)c(S(=O)(=O)NCCO)c2)s1,104 ± 3.5,97.8 ± 21
CCOc1cc(N2CCC(O)CC2)ccc1Nc1ncc2c(n1)N(C)c1ccccc1C(=O)N2C,98.8 ± 5.5,98.8 ± 2
CNC(=O)c1cc(Oc2ccc(NC(=O)Nc3ccc(Cl)c(C(F)(F)F)c3)cc2)ccn1 [Sorafenib],53.7 ± 6.9,47.8 ± 9.4
c1ccc2c(-c3cnn4cc(-c5ccc(N6CCNCC6)cc5)cnc34)ccnc2c1,98 ± 20,112 ± 6.1
C[C@@H](Oc1ccc2[nH]nc(/C=C/c3cnn(CCO)c3)c2c1)c1c(Cl)cncc1Cl,97.5 ± 12,105 ± 3.5
Nc1ncnc2c1c(-c1cccc(OCc3ccccc3)c1)cn2C1CC(CN2CCCC2)C1 (configuration not stated),103 ± 13,96.5 ± 2.5
CC(C)CCN1c2nc(Nc3cc(F)c(O)c(F)c3)ncc2N(C)C(=O)C1C (configuration not stated),100 ± 14,114 ± 6.3
